Over roughly 81,000 sequences, “one-hybrid fitness for binding parS DNA” has its median near -0.17; the highest 2% begin near 0.51. The full list was thinned out, with the highest values kept by preference.
B1: Caulobacter ParB omega fusion; a variant is named by its letters at X, in order, B8GW30 (parent)
chain: MESVVVGEPGMSEGRRGLGRGLSALLGEVDAAPAQAPGEQLGGSREAPIEILQRNPDQPRRTFREEDLEDLSNSIREKGVLQPILVRPSPDTAGEYQIVAGERAWRAAQRAGLKTVPIMVRELDDLAVLEIGIIENVQRADLNVLEEALSYKVLMEKFERTQENIAQTIGKSXSHVANXMRLLXLPDEVQSYLVSGELTAXHARAIAAAADPVALAKQIIEGGLSVRETEALARKAPNLSAGKSKGGRPPRVKDTDTQALESDLSSVLGLDVSIDHRGSTGTLTITYATLEQLDDLCNRLTRGI

Variants of: B1
Experiment: one-hybrid fitness for binding parS DNA (scaled: cognate 1, non-cognate 0); higher = stronger binding
Conditions: with parS DNA site
How it was run: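 Fitness here means the log change in variant-to-wild-type read ratio between plasmids sequenced before and after selection. That scale was set so cognate equals 1 and non-cognate equals 0. The selection was a bacterial one-hybrid screen of Caulobacter ParB libraries, four specificity codons randomised, in E. coli USO carrying a HIS3 reporter with the site 19 bp from the promoter, grown 48 hours at 37°C on M9-minus-histidine with 0.1 mM IPTG and 5 mM 3-AT.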

| Variant | one-hybrid fitness for binding parS DNA |
| --- | --- |
| LQQY | ≤ 0.2 |
| RMYS | 1.01 |
| RMNP | ≤ 0.2 |
| RMYH | 0.234 |
| RMNH | 0.287 |
| RMNS | 0.911 |
| RMYN | 0.47 |
| AHEC | ≤ 0.2 |
| EPSR | ≤ 0.2 |
| TPDV | ≤ 0.2 |
| PQMC | ≤ 0.2 |
| RNTN | 0.357 |
| RNTM | 0.233 |
| RNTH | ≤ 0.2 |
| RNTD | ≤ 0.2 |
| RNTC | 0.865 |
| RNTP | ≤ 0.2 |
| RNTY | 0.368 |
| RNTK | ≤ 0.2 |
| RNTR | ≤ 0.2 |
| RNTT | 0.746 |
| RNTG | 0.908 |
| RNTS | 0.964 |
| NCAN | ≤ 0.2 |
| MWTR | ≤ 0.2 |
| DRQW | ≤ 0.2 |

| Variant | one-hybrid fitness for binding parS DNA |
| --- | --- |
| ADQL | ≤ 0.2 |
| NGAG | ≤ 0.2 |
| HAPM | ≤ 0.2 |
| HNLP | ≤ 0.2 |
| SYAS | ≤ 0.2 |
| AFDG | ≤ 0.2 |
| RFNG | 1 |
| NFNG | ≤ 0.2 |
| RFDD | ≤ 0.2 |
| RFDG | 0.814 |
| DFNG | ≤ 0.2 |
| LMSV | ≤ 0.2 |
| AAST | ≤ 0.2 |
| SSPQ | ≤ 0.2 |
| THVR | ≤ 0.2 |
| DHYT | ≤ 0.2 |
| GFSS | ≤ 0.2 |
| RYKH | ≤ 0.2 |
| RYKN | 0.394 |
| RYVR | ≤ 0.2 |
| RYKT | 0.708 |
| RYVT | 0.716 |
| RYVK | ≤ 0.2 |
| HYNK | ≤ 0.2 |
| QWNN | ≤ 0.2 |
| PIAM | ≤ 0.2 |

| Variant | one-hybrid fitness for binding parS DNA |
| --- | --- |
| LLNT | ≤ 0.2 |
| MIIT | ≤ 0.2 |
| IARP | ≤ 0.2 |
| RGVW | ≤ 0.2 |
| RRKN | 0.84 |
| RRVN | 0.268 |
| RCNM | 0.349 |
| RRVM | ≤ 0.2 |
| RRDM | ≤ 0.2 |
| RRKP | 0.338 |
| RCKN | 0.463 |
| RRKM | 0.802 |
| RCKM | 0.402 |
| RRNM | 0.656 |
| RRKS | 0.684 |
| RRKD | ≤ 0.2 |
| IVNW | ≤ 0.2 |
| TART | ≤ 0.2 |
| ACQS | ≤ 0.2 |
| MKRG | ≤ 0.2 |
| RRVD | ≤ 0.2 |
| RRVP | ≤ 0.2 |
| RCKH | ≤ 0.2 |
| RRKH | 0.623 |
| RRVH | ≤ 0.2 |
| RRVS | 0.708 |

| Variant | one-hybrid fitness for binding parS DNA |
| --- | --- |
| RRRM | 0.762 |
| RRYM | 0.206 |
| RCRM | 0.365 |
| GKVS | ≤ 0.2 |
| NRQG | ≤ 0.2 |
| ATIC | ≤ 0.2 |
| YVNR | ≤ 0.2 |
| QQAI | ≤ 0.2 |
| RVHA | 0.552 |
| DVWA | ≤ 0.2 |
| PVSA | ≤ 0.2 |
| SVIA | ≤ 0.2 |
| NVWA | ≤ 0.2 |
| RVWA | 0.616 |
| PVHA | ≤ 0.2 |
| RVSA | 0.581 |
| RVPA | 0.324 |
| RVIA | 0.522 |
| TLSH | ≤ 0.2 |
| DKSV | ≤ 0.2 |
| GGQR | ≤ 0.2 |
| GCKT | ≤ 0.2 |
| HKHC | ≤ 0.2 |
| EMRS | ≤ 0.2 |
| QDPW | ≤ 0.2 |
| RVNA | 0.602 |

| Variant | one-hybrid fitness for binding parS DNA |
| --- | --- |
| DVMA | ≤ 0.2 |
| NVYA | ≤ 0.2 |
| NVQA | ≤ 0.2 |
| PVNA | ≤ 0.2 |
| RVYA | 0.64 |
| RVMA | 0.545 |
| RVQA | 0.597 |
| NVNA | ≤ 0.2 |
| RVEA | 0.483 |
| EVQA | ≤ 0.2 |
| FHNR | ≤ 0.2 |
| KHET | ≤ 0.2 |
| LGQH | ≤ 0.2 |
| KKTT | ≤ 0.2 |
| TGPM | ≤ 0.2 |
| PPMA | ≤ 0.2 |
| WVPV | ≤ 0.2 |
| GEND | ≤ 0.2 |
| TSEH | ≤ 0.2 |
| RVLA | 0.565 |
| DVGA | ≤ 0.2 |
| NVRA | ≤ 0.2 |
| RVRA | 0.689 |
| NVDA | ≤ 0.2 |
| DVRA | ≤ 0.2 |
| RVGA | 0.565 |

| Variant | one-hybrid fitness for binding parS DNA |
| --- | --- |
| PVGA | ≤ 0.2 |
| NVLA | ≤ 0.2 |
| CVLA | ≤ 0.2 |
| RVDA | 0.556 |
| EWRT | ≤ 0.2 |
| LSNV | ≤ 0.2 |
| LQAW | ≤ 0.2 |
| ESFC | ≤ 0.2 |
| WPSS | ≤ 0.2 |
| KRVW | ≤ 0.2 |
| IRFN | ≤ 0.2 |
| FLDR | ≤ 0.2 |
| MLTT | ≤ 0.2 |
| YVRR | ≤ 0.2 |
| RCPV | ≤ 0.2 |
| NVCA | ≤ 0.2 |
| RVCA | 0.608 |
| KMLT | ≤ 0.2 |
| WVPC | ≤ 0.2 |
| CYWL | ≤ 0.2 |
| QPKK | ≤ 0.2 |
| VRCA | ≤ 0.2 |
| RHVC | 0.773 |
| RHKM | 0.358 |
